# Bioassay records (PubChem)
# Anthrax LF inh2: Bacillus anthracis LF protease inhibitors, primary screen, biochemical, multiplex microsphere, MLPCN library; multiplex microsphere protease cleavage assay; hit rate 0.12% among 360,000; Lethal factor (Bacillus anthracis), P15917; inhibition, % at 10 µM; also: plate controls were buffer without enzyme for full effect and enzyme alone for no effect
# 3CLpro inhibitor: SARS-CoV 3CLpro protease inhibitors, primary screen, biochemical, quenched FRET; recombinant SARS-CoV 3CLpro, quenched FRET peptide cleavage; Replicase polyprotein 1ab (Severe acute respiratory syndrome coronavirus), P0C6X7; inhibition, % at 6 µM; AID 1706, 2009; hit rate 0.14% among 290,000; in the data active = inhibition above about 12%
# BoNT-F LC inh: BoNT/F light chain protease inhibitors, primary screen, biochemical, flow cytometry, MLPCN library. Multiplex microsphere protease cleavage assay. inhibition, % at 10 µM. hit rate 0.22% among 360,000. AID 588497, 2011; in the data active = inhibition above about 35%, passing the limit was not always enough; inconclusive = no clear call, values can overlap the other calls; also: plate controls were buffer without enzyme for full effect and enzyme alone for no effect
# CCHF vOTU inh: CCHFV vOTU protease inhibitors, primary screen, biochemical, Pep-AMC substrate, fluorescence. Crimean-Congo hemorrhagic fever virus L polyprotein viral ovarian tumor (vOTU) protease …. inhibition, % at 11.5 µM. hit rate 0.55% among 370,000. AID 651958, 2012; in the data active = inhibition above about 30%; also: 0% = vehicle wells with enzyme and 100% = no enzyme wells
# Autofluor counter: compound fluorescence in toxin protease inhibitor counterscreen | compound autofluorescence counterscreen, microsphere flow cytometry; active compounds read high | AID 624483 | hit rate 3.1% among 360,000 | fluorescence intensity (concentration not given with the values); in the data active = fluorescence intensity above about 16000; inconclusive = no clear call, values can overlap the other calls
# BoNT A protease: BoNT/A light chain protease inhibitors, primary screen, biochemical, flow cytometry, MLPCN library; multiplex microsphere protease substrate cleavage; hit rate 0.17% among 360,000; inhibition, % at 10 µM; also: plate controls were buffer without enzyme for full effect and enzyme alone for no effect
# The depositor's hits bear a star; ? = inconclusive; / = not tested or not shown. Only some compounds are listed: those with a hit (about 3.9% of all), similar ones and a draw of the others. Rule as the data show it, unless noted: active = inhibition above about 30%; inconclusive = no clear call, values can overlap the other calls; inactive = below that.
SMILES,Anthrax LF inh2,3CLpro inhibitor,BoNT-F LC inh,CCHF vOTU inh,Autofluor counter,BoNT A protease
Cc1ccc(OC(=O)CCC(=O)OCCCC(F)(F)C(F)(F)F)cc1,-0.7,0.1,-4.4,12.2,24380*,-2.0
CCN(C(=O)COC(=O)/C=C/c1ccccc1)C1CCCCC1,-1.5,4.3,1.3,-17.8,4275,-0.7
CCN(CC(=O)NCc1cccs1)S(=O)(=O)c1ccc(F)c(F)c1F,-3.0,/,4.5,2.0,4355,1.2
Cc1ccc(C)n1-c1nc(=S)[nH][nH]1,-0.9,-3.7,-0.6,-7.5,16597*,-0.8
COc1cc(C(=O)NCCSc2ccc(Br)cc2)cc(OC)c1OC,-24.5,0.2,-73.6,-9.3,18300*,-16.1
O=c1[nH]ncc(N/N=C/c2ccccc2)c1Cl,1.5,-6.7,0.7,1.1,15870,1.4
CCc1cccc(C)c1NC(=O)c1cc(C)oc1C,-3.8,2.1,-0.4,/,22641*,1.5
CCOc1ccc(-c2cc(C(=O)OC)c3n(c2=O)CCC3)cc1,/,/,/,-9.8,/,/
CC1=NNC(=O)C1CCC(=O)N/N=C/c1ccccc1 (stereo not given),0.8,7.6,5.3,-9.3,5999,0.3
COc1cnc(-c2ccccn2)nc1Sc1cccc(Cl)c1,-2.6,-2.4,-5.3,-6.7,17458*,-2.6
CCN(CC)S(=O)(=O)N1CCC(C(=O)NCc2ccco2)CC1,-4.3,-2.5,3.9,-0.6,4573,-0.2
COc1cccc2cc(-c3nnc(SCC(=O)NCc4ccccc4)n3C)oc12,2.4,-2.3,6.4,-6.2,22828*,?
CCN(CC)c1ccc(N=Cc2ccc(N(CC)CC)cc2O)cc1,-3.6,0.4,7.2,24.3,22151*,?
CCCCSc1nc2c(cc1C#N)CCC2,-0.8,-2.4,-2.7,-2.7,20908*,-1.0
Cc1ccccc1NC(=O)CCNS(=O)(=O)c1ccc2c(c1)CCC(=O)N2,-0.2,-3.0,3.8,-4.4,5535,-0.1
CCOc1ccc(/C=N/NC(=S)Nc2c(C)cccc2C)cc1,0.2,10.8,-8.2,15.3,2990,-0.6
CC1(C)CC(=O)C(C(=O)C2CCN(S(=O)(=O)c3ccccc3)CC2)C(=O)C1,4.3,-1.3,-1.2,-12.5,3512,-0.2
COCCCNc1nc(N)c([N+](=O)[O-])c(Nc2cc(OC)ccc2OC)n1,/,-3.3,/,7.8,/,/
CCOc1ccccc1N1CCN(Cc2cccc(OC)c2OC)CC1,0.5,-4.9,-2.6,0.0,16205*,0.5
COc1ccc([N+](=O)[O-])cc1NC(=O)c1ccc(Br)s1,-2.5,-0.3,-10.4,-10.9,4361,-0.9
Brc1c(CSc2nncn2-c2ccccc2)nc2sccn12,-5.5,0.9,4.9,-4.2,19506*,3.2
O=c1c2ccccc2sn1-c1ccccc1,1.5,-4.5,-0.1,12.9,3386,70.4*
CCOc1ccc(CNC(=O)Cn2nc(C)n3nc(-c4ccccc4)cc3c2=O)cc1,-3.7,-2.5,1.8,-6.2,5364,1.1
Cc1[nH]c(=O)[nH]c(=O)c1NC(=O)c1cccs1,-5.8,-0.2,2.3,1.1,21903*,2.4
Cc1nc(Cl)sc1C(=O)Nc1cccc(C(F)(F)F)c1,18.1,/,9.1,-8.0,3694,0.5
SMILES,Anthrax LF inh2,3CLpro inhibitor,BoNT-F LC inh,CCHF vOTU inh,Autofluor counter,BoNT A protease
CCOC(=O)C1CCCN(C(=O)C(=O)c2cn(CC(=O)N3CCOCC3)c3ccccc23)C1 (stereo not given),-7.2,-3.0,-97.8,17.6,19022*,-53.1
CCCCN(CCCC)CCNC(=O)CNC(=O)c1cccs1,-10.1,1.8,2.8,-1.7,21124*,4.2
COc1ccccc1N1CCN(C(=O)Nc2cccc(Cl)c2)CC1,-3.9,-2.3,-12.9,-5.5,17904*,?
CCC1(C)Cc2c(sc3nnn(Cc4ccccc4Cl)c(=O)c23)CO1 (stereo not given),3.8,0.2,-2.9,-1.0,20244*,0.3
Cc1cc([N+](=O)[O-])c2[nH]c(C(=O)N/N=C/c3ccccc3C(=O)O)c(-c3ccccc3)c2c1,2.4,-1.9,-1.1,-13.3,19535*,0.6
Fc1ccccc1COc1cccc(/C=N/n2cnnc2)c1,0.3,-7.1,-6.6,-4.5,24150*,-2.0
c1ccc(-c2ccccc2OCc2nnc3n2CCC3)cc1,-2.1,2.8,-8.4,9.6,3486,-0.2
C=CCN1[C@H](CO)[C@H](c2ccc(Br)cc2)[C@@H]1C#N,/,/,/,9.1,/,/
O=S(=O)(Nc1ccc(N2CCOCC2)cc1)c1c(F)cc(F)cc1Br,-11.1,-2.6,-31.7,0.1,3330,-3.5
COc1c(OC(C)=O)ccc(/C=C/c2ccc3cccc(OC)c3n2)c1[N+](=O)[O-],0.0,3.1,30.0,13.9,1996,3.6
